Sm TGR inh – qHTS Assay for the Inhibitors of Schistosoma Mansoni Peroxiredoxins; AID 485364, 2010; Potency, µM (series often up to 114 µM), inactives show at the highest dose activity change, negative = inhibition, most hits filed as inhibitors; 360,000 tested, 3% active; Schistosoma mansoni thioredoxin glutathione reductase (TGR), Q962Y6; purified TGR, DTNB reduction, TNB absorbance 405 nm; active = well fitted inhibition curve with a large enough effect; inconclusive = small, poorly fitted or top-dose-only effect; inactive = no such curve, though single readings can be large or run the other way; also: potency is read from the fitted curve at half-maximal effect; % is scaled to controls: 0 for no effect and ±100 for the full control effect; nearly all actives have a fitted effect of over 60% in size
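TGR 20 nM + NADPH 100 uM (dispensed conc.), cpd preinc 15 min RT; start with NADPH (500 uM addition) then DTNB (15 mM addition). Kinetic TNB absorbance, 405 nm filter. Four-parameter Hill fit across titration.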
Shiga inhibitor – A qHTS for Small Molecule Inhibitors of Shiga Toxin; AID 2315, 2010; 290,000 tested, 9.2% active; Vero cells, Shiga toxin protein synthesis inhibition reporter; inhibition, % at 38.7 µM; in the data active = inhibition mostly above about 28%, no sharp cut-off; inactive = mostly below about 43%; also: 0% is about no effect
FMDV antiviral – High Throughput Screening for Foot and Mouth Disease Virus Antivirals. FMDV antiviral cell-based qHTS. Potency, µM (top dose mostly 57.9 µM), inactives show top-dose activity change, negative = inhibition, usual class: inhibitors. 410,000 tested, 1.2% active. AID 1159524, 2015; calls by dose curve; tested in HEK293T cells; also: read-out not given here; potency is read from the fitted curve at half-maximal effect; % is scaled to controls: 0 for no effect and ±100 for the full control effect; nearly all actives have a fitted effect of over 45% in size
CHX counter – Cycloheximide Counterscreen for Small Molecule Inhibitors of Shiga Toxin; cell reporter, cycloheximide protein synthesis inhibition counterscreen; max response, %; 300,000 tested, 12% active; AID 2314, 2010; in the data active = max response mostly above about 13%, no sharp cut-off; inactive = mostly below about 14%; also: read at 38.3 µM for the half of the compounds with a filed dose; 0% is about no effect
Starred values were filed as active, the others as inactive; u = inconclusive; x = no result given; + = active, no number; [ ] = dose if it differs, or a comment. Sampled rows, rich in hits. Any-hit rate of the full collection: about 12%.

SMILES	Sm TGR inh	Shiga inhibitor	FMDV antiviral	CHX counter
CC(=O)N1CCc2c(sc(NC(=O)CN3C(=O)c4ccccc4C3=O)c2C(N)=O)C1	-20%	-3	-6%	-1
COC(=O)c1ccc(OCC2c3cc(OC)c(OC)cc3CCN2C(=O)c2ccccc2F)cc1 (stereo unspecified)	10%	x	-38%	x
c1cncc(CNc2ncncc2-c2ccoc2)c1	x	x	-20%	x
O=C(/C=C/c1ccc(S(=O)(=O)N2CCOCC2)cc1)N1CCN(c2ccccc2)CC1	10%	-5	32µM*	-3
CC1=C(/C=C/c2ccccc2)CCN(C)C1	-30%	47	38%	33*
CCc1ccc(/C=N/N2CCN(c3ccccn3)CC2)cc1	0%	68*	54%	37*
Cc1cc(C(=O)Nc2ccc(Br)cc2)cs1	-8%	83*	49%	47*
CN(C(=O)Oc1ccc(C(C)(C)C)cc1)c1ccccc1	1%	59*	63%	19*
COc1ccccc1CN1CCCC2(CCN(C(=O)c3cc(C(F)(F)F)cc(C(F)(F)F)c3)CC2)C1	x	x	-8%	x
CC(C)(Oc1ccc(Cl)cc1)C(=O)NCCN1C(=O)S/C(=C/c2cccnc2)C1=O	-20%	-13	u	-6
Cc1ccc(C(=O)C2=C(O)C(=O)N(CCN3CCOCC3)C2c2ccccn2)o1 (stereo unspecified)	45µM*	19	x	-1
CN1CCN(S(=O)(=O)c2ccc(NC(=O)c3ccc([N+](=O)[O-])cc3)cc2)CC1	x	x	14%	x
Cc1ccn2c(Nc3ccc4c(c3)OCO4)c(-c3ccco3)nc2c1	-25%	x	40%	x
COc1ccc(NC(=O)CCN2CCN(CCO)CC2)c(OC)c1	2%	x	-9%	x
Cc1ccc(-c2cn(-c3ccccc3)c(SCC(=O)NC3CCS(=O)(=O)C3)n2)cc1C (stereo unspecified)	1%	+	37%	53*
COc1cc2c(cc1OC)CN(C(=O)c1ccc([N+](=O)[O-])o1)CC2	28µM*	7	-21%	-3
Cc1ccccc1OCC(=O)Nc1nnc(S(=O)(=O)N2CCCCCC2)s1	3%	x	2%	x
COc1ccc(/C(N)=N/OC(=O)CSc2ccccc2)cc1OC	4%	68	65%	55*
CCOc1ccccc1NS(=O)(=O)c1ccc(N2CCCCS2(=O)=O)cc1	-4%	x	u	x
CC(=O)NN1C(=O)c2ccccc2NC1c1ccccc1O (stereo unspecified)	-12%	-5	-14%	-4
Cc1nc2sc(C)c(C)n2c(=O)c1S(=O)(=O)N1CCN(c2ccccc2F)CC1	4%	x	-1%	x
S=C(c1ccc(-c2ccc(Cl)cc2Cl)o1)N1CCCCC1	-15%	78*	17%	42*
O=C(Nc1cccc(Cl)c1)c1ccc2ncsc2c1	6%	90*	31%	44*
O=C1CN(C(=O)c2cccc(S(=O)(=O)N3CCCC3)c2)c2ccccc2N1	-6%	3	-9%	-2
CC(=O)Nc1cccc(OCc2cnc(Cl)s2)c1	2%	9	2%	14
COC(=O)c1sccc1S(=O)(=O)N(CC(=O)NCc1ccccc1)c1ccc(C)c(C)c1	1%	x	46%	x
Oc1ccccc1N=Cc1c(O)ccc2oc3c(c12)CCCC3	u	10	-14%	8
COC(=O)c1ccc(OC(=O)c2ccncc2)cc1O	45µM*	18	-17%	-2

High-throughput results from PubChem.
